# Data: PubChem BioAssay AID1159524 (National Center for Advancing Translational Sciences (NCATS), 2015)
# The whole screen tested about 410,000 compounds, of which about 5,100 (1.2%) were called active. Another 8% or so got no clear call; they are omitted. Calls follow the shape of the full dose curve; tested in HEK293T cells. The list comes from a sample in which actives are over-represented; it also holds similar structures and randomly drawn compounds.
# Experiment: High Throughput Screening for Foot and Mouth Disease Virus Antivirals; also: read-out not given here; nearly all actives have a fitted effect of over 45% in size
# Conditions: FMDV antiviral cell-based qHTS; series mostly up to 57.9 µM; activity change, negative = inhibition: at the top concentration
# % is scaled to controls: 0 for no effect and ±100 for the full control effect; potency is read from the fitted curve at half-maximal effect.
SMILES,"activity change, negative = inhibition",Potency
Cc1c(C(=O)N2CCCC2)oc2c1-c1nn(CC(=O)NCc3ccc(OC(C)C)cc3)cc1CC2,–,28.2 µM (active)
CC(c1cccnc1)N(CCN(C)C)C(=O)Nc1ccc(Cl)c(Cl)c1 (centres undefined),-16.7% (inactive),–
O=c1c(O)c(Br)ccc2c(Br)c(O)c(O)c(O)c12,-10% (inactive),–
O=C(O)CCn1cc(C=C2C(=O)NC(=S)NC2=O)c(-c2cccc(Br)c2)n1,3.84% (inactive),–
CC(C)OC(=O)c1ccc(COc2ccc3ccc(=O)oc3c2)o1,40.6% (inactive),–
C[C@@]12CCC3C(CC[C@@H]4CC(O)CC[C@@]34C)C1CCC2O (some centres undefined),-0.759% (inactive),–
CCCCCCCCCCCC(=O)O[C@H](CC(=O)O)C[N+](C)(C)C,-1.5% (inactive),–
CCCCC/C=C\C/C=C\C/C=C\CCCCCCC(=O)NCCO,-10.3% [at 6.7 µM] (inactive),–
CC(NS(=O)(=O)c1ccc(Br)cc1)C(=O)NCC1CCCO1 (centres undefined),–,1 µM (active)
O=C(c1ccc2c(c1)N(Cc1ccc(Cl)cc1)C(=O)c1ccccc1S2(=O)=O)N1CCCCC1,-18.2% (inactive),–
COc1ccc(CCNC2=C(Cl)C(=O)N(Cc3ccccc3)C2=O)cc1OC,–,25.1 µM (active)
CCC(C)[C@@H](N)C(=O)O (some centres undefined),0.711% (inactive),–
Cc1cc(C=O)c(C)n1-c1ccc(NC2CCCCC2)c([N+](=O)[O-])c1,–,31.6 µM (active)
CN1CCN(c2ncc3nc(-c4ccc(Cl)cc4)c(=O)n(-c4ccccc4)c3n2)CC1,0.45% (inactive),–
C=C(C)C1CC=C(CO)CC1 (centres undefined),-0.494% (inactive),–
CN(C)S(=O)(=O)c1ccc(NC(=O)COC(=O)Cn2[nH]c(=O)c3ccccc3c2=O)cc1,-2.54% (inactive),–
COc1ccc2c(c1)NC(=O)C2CC(=O)N1CCOc2c(cc(-c3cnc4ccccc4c3)cc2OC)C1 (centres undefined),-23.5% (inactive),–
COc1ccc(-c2nn3c(=O)cc(CN4CCN(C(=O)c5ccc(OC)c(OC)c5)CC4)nc3s2)cc1,-9.2% (inactive),–
O=C(c1csnn1)N1CCC[C@@]2(CCN(c3cccc(-c4ccccc4)c3)C2)C1,-16.6% (inactive),–
CC1O[C@@H](Oc2c(-c3ccc(O)c(O)c3)oc3cc(O)cc(O)c3c2=O)C(O)C(O)C1O (some centres undefined),-2.06% (inactive),–
CC(C)[C@H](CO)Nc1nc(Nc2cc(N)cc(Cl)c2)c2ncn(C(C)C)c2n1,-25.5% (inactive),–
Cc1cc(Nc2cccc(C(F)(F)F)c2)nc2ccc(NC(=O)c3ccc(=O)[nH]c3)cc12,-8.82% (inactive),–
CN1C(=O)c2ccc(NC(=O)c3c(F)c(F)c(F)c(F)c3F)cc2C1=O,–,inactive
COc1ccc(OC)c(CNC(=O)CN2C(=O)CCn3nc(-c4cn(C)c5ccccc45)cc32)c1,-24.5% (inactive),–
CC(C)CNc1ncnc2c1cnn2Cc1ccc(Cl)cc1,-26.3% (inactive),–

SMILES,"activity change, negative = inhibition",Potency
COc1cccc(Cn2c(=O)c(-c3cc(F)cc(F)c3)nc3cnc(OC)nc32)c1,-4.74% (inactive),–
Fc1ccc(OCc2nn3c(Cn4nnc5ccccc54)nnc3s2)cc1,-6.75% (inactive),–
Cc1ccccc1CNC(=O)c1cccc(NC(=O)c2nsc3ccccc23)c1,11.9% (inactive),–
Cc1cc(NC(=O)CSc2ncc(C(=O)Nc3ccc(Cl)cc3)c(=O)n2C)no1,5.26% (inactive),–
COc1ccc(CNc2ncncc2-c2ccccc2OC)c(OC)c1,-28% (inactive),–
COc1ccc(NC(=O)CN(C)C(=O)c2ccc(NC3CC3)c([N+](=O)[O-])c2)cc1,-6.5% (inactive),–
CCc1ccccc1NC(=O)Cn1c(=O)n(CC2CCC(C(=O)NCCc3ccccc3)CC2)c(=O)c2ccccc21 (centres undefined),0.675% (inactive),–
CCOC(=O)c1c(-c2ccc(OC)cc2)oc2ccc(OCc3ccc(C(=O)OC)cc3)cc12,-24.4% (inactive),–
CCCn1c(C)cc(C(=O)COC(=O)c2c(C)nn(-c3ccccc3)c2C)c1C,–,35.5 µM (active)
Cc1ccc(-c2cc(C(=O)N/N=C/C=C/c3ccco3)c3ccccc3n2)cc1C,–,1.58 µM (active)
CC(N)(C(=O)O)c1ccc(-c2nn[nH]n2)cc1 (centres undefined),-9.72% (inactive),–
CC(=O)N1CCC2(CCCN(Cc3ccc(C#N)cc3)C2)CC1,1.78% (inactive),–
COc1ccc(NC(=O)Nc2cccc(-c3noc(C)n3)c2)cc1,1.15% (inactive),–
Cc1ccsc1C(=O)OCC(=O)c1cc(C)n(CC2CCCO2)c1C (centres undefined),–,100 µM (active)
CCc1cccc(C)c1Nc1c(-c2ccc(N(C)C)cc2)nc2ncccn12,-23.4% (inactive),–
Cc1ccc(-n2ncc3c(=O)n(Cc4cccc(C(F)(F)F)c4)cnc32)cc1C,-4.06% (inactive),–
Cc1cc(C)cc(CN2CCc3nnc(C(NS(C)(=O)=O)C(C)C)n3CC2)c1 (centres undefined),2.42% (inactive),–
CSc1ccccc1N1CCN(CCCCCC(=O)NC2CCCc3ccccc32)CC1 (centres undefined),-25% (inactive),–
COc1ccccc1CNc1ncnc2ccc(-c3ccc4c(c3)OCO4)cc12,-3.54% (inactive),–
NC1=CC(=O)C(=O)c2cccnc21,–,39.8 µM (active)
Cc1ccc(COC(=O)CN2C(=O)NC3(CCCC3)C2=O)cc1,1.27% (inactive),–
CN1CCN(c2ncncc2-c2ccc(C(=O)N(C)C)cc2)CC1,2.84% (inactive),–
CCCCCCCCCCCCn1ccc(=N)cc1,–,17.8 µM (active)
CC(C)NC(=O)N1CC[C@@]2(CCCN(C(=O)c3cccc(F)c3)C2)C1,3.04% (inactive),–
c1ccc(CC2CCN(c3nc4ccccc4n4cnnc34)CC2)cc1,-18.3% (inactive),–

SMILES,"activity change, negative = inhibition",Potency
CC1(C)OC2CC3C4CCC5=CC(=O)CCC5(C)C4(F)C(O)CC3(C)[C@]2(C(=O)CCl)O1 (some centres undefined),28.9% (inactive),–
CN(NC(=O)c1ccccc1F)c1nc(C(F)(F)F)nc2ccccc12,-5.68% (inactive),–
OC[C@@H]1CN(Cc2ccncc2)C[C@H](n2cnc3c(N4CCN(c5ccccc5)CC4)ncnc32)O1,–,12.6 µM (active)
Cc1nc2nc(NCc3cccc(Br)c3)[nH]n2c(=O)c1Cc1ccccc1,-16.8% (inactive),–
CCN(CC)CCCC(C)n1c2nc(=O)[nH]c(=O)c-2nc2cc(Cl)ccc21 (centres undefined),–,11.2 µM (active)
CCOc1ccc(N(CC)C(=O)c2noc3c2COc2ccc(C)cc2-3)cc1,-9.48% (inactive),–
CCNc1ncc2nc(CCc3ccccc3)c(=O)n(-c3ccc(OC)cc3)c2n1,-10.2% (inactive),–
Cc1ccc(-c2ccnc(-n3ncc(C(=O)N(C)Cc4cccc5ncccc45)c3C3CC3)n2)o1,-0.786% (inactive),–
Cc1ccc(C(=O)NC2CCN(C(=O)Nc3ccc(F)cc3)CC2)cc1,0% (inactive),–
CCOC(=O)c1c(C)[nH]c2c1-c1ccccc1C(=O)C2=O,–,7.08 µM (active)
CCN1CCN(c2ncc3c(n2)CC(c2ccccc2O)CC3=O)CC1 (centres undefined),-14.9% (inactive),–
CCCNC(=O)c1ccc(Cn2c(SCC(N)=O)nc3ccccc3c2=O)cc1,–,inactive
COc1cc(=O)n2c(c1C(=O)N(C)Cc1nccs1)CCN(Cc1ccc(Cl)cc1)CC2,-7.17% (inactive),–
CC(=O)OCC(=O)C1CCC2C3CCC4=CC(=O)CC[C@@]4(C)C3CC[C@]12C (some centres undefined),–,inactive
Cc1ccc(NC(=O)c2nc(S(=O)(=O)Cc3cccc(C)c3)ncc2Cl)cc1,–,25.1 µM (active)
O=C(c1cccc(Br)c1)N1CCN(Cc2cc(=O)n3nc(-c4ccccc4)sc3n2)CC1,-16% (inactive),–
Cc1ccc2cc(CCNC(=O)c3c(-c4ccccc4Cl)noc3C)c(=O)[nH]c2c1,-12.7% (inactive),–
Cc1ccc(-c2nc(S(=O)(=O)c3ccc(C)cc3)c(N3CCCCCC3)o2)cc1,45.5% (inactive),–
O=P(O)(O)C(O)c1ccc2ccccc2c1 (centres undefined),1.06% (inactive),–
CCc1ccc(OCC(=O)N2CCN(CC(=O)Nc3ccccc3Cl)CC2)cc1,-11.6% (inactive),–
O=C1Oc2ccccc2C(=O)/C1=C/c1ccccc1O,–,28.2 µM (active)
N#C/C=C/N1CCN(Cc2ccc3c(c2)OCO3)CC1,-8.21% (inactive),–
Cc1ccc(-c2nn(CCC(=O)Nc3ccc(Cl)c(Cl)c3)c(=O)c3ccccc23)cc1,1.63% (inactive),–
Cc1ccccc1-c1nc(N(C)Cc2ccco2)c2ccccc2n1,-21.3% (inactive),–
COc1cc(SC)ccc1C(=O)Nc1nc(C)cs1,–,3.16 µM (active)

SMILES,"activity change, negative = inhibition",Potency
CCc1ccc(C(=O)NNC(=O)C2CCN(c3ncnc4sc(C)c(C)c34)CC2)cc1,–,31.6 µM (active)
CCOC(=O)CN(C(=O)COc1nc(C)cc(C)c1C#N)c1ccc(Cl)cc1,-18.7% (inactive),–
Cc1ccc(-c2ccc(C(=O)N3CCc4nnc(CNC(=O)c5ccccc5)n4CC3)cc2)cc1,9.83% (inactive),–
CC(C)c1nccn1S(=O)(=O)c1cc([N+](=O)[O-])ccc1Cl,-7.03% (inactive),–
COCCNc1cc(-c2c(C)noc2C)ncn1,-19.3% (inactive),–
COc1cc2nc(NCC(C)c3ccccc3)n3nc(-c4ccccc4)nc3c2cc1OC (centres undefined),-29.4% (inactive),–
COCC1CCCN(Cc2ccc3c(c2)CN(C(=O)c2ccnn2C)CCO3)C1 (centres undefined),-9.53% (inactive),–
CCCCSc1[nH]c(=O)c(C(=O)OCC)cc1C#N,5.15% (inactive),–
COc1ccc(C(=O)N2CCC3(CCCN(C(c4ccccc4)c4ccccc4)C3)CC2)cc1,2.28% (inactive),–
CCc1nn(CC(=O)Nc2cc(C)cc(C)c2)c(=O)c2cc3sccc3n12,-19% (inactive),–
Cc1nc2cnc(N3CCN(C)CC3)nc2n(CCC#N)c1=O,-6.36% (inactive),–
Cc1ccccc1OCC(=O)Nc1ccc(N2CCN(C(=O)C(C)C)CC2)c(Cl)c1,–,14.1 µM (active)
COC(=O)c1ccccc1NC(=O)c1ccc2c(=O)n3c(nc2c1)CCCCC3,-21.2% (inactive),–
CCOCCn1ccc2c(OCC(=O)NCc3ccc(C)cc3)cccc2c1=O,-9.21% (inactive),–
CS(=O)(=O)N1CCC2(CC1)CN(Cc1ccccc1)C2,-3.17% (inactive),–
C=CCOc1ccc(/C=C2\SC(=S)N(CCC(=O)O)C2=O)cc1,–,1 µM (active)
N#CCCn1cnc2ccccc21,-16% (inactive),–
O=C(COC(=O)c1ccccc1)c1ccc2c(c1)OCCO2,–,12.6 µM (active)
Nc1nc(/C(=C/CC(=O)O)C(=O)N[C@@H]2C(=O)N3C(C(=O)O)=CCS[C@H]23)cs1,-8.05% (inactive),–
C=CCN1CCN(C(=O)CCCc2ccccc2)CC1,–,14.1 µM (active)
CCCCn1c(=O)c2oc3ccccc3c2n(CC(=O)Nc2ccccc2OC)c1=O,12.7% (inactive),–
CC(C)(C)NC(=O)COC(=O)c1cc(Cl)ccc1[N+](=O)[O-],-5.35% (inactive),–
C=C1C(=O)C23C(O)C1CCC2[C@]12COC3(O)C(O)C1C(C)(C)CC[C@H]2O (some centres undefined),–,28.2 µM (active)
COc1ccc(Nc2ncc(C(=O)Nc3cc(C)ccc3OC)c3ccccc23)cc1,-23.6% (inactive),–
